# Results as given in publication PMC8384837, “Expanding the binding specificity for RNA recognition by a PUF domain”.
# What was measured:
# Assay in all cases: yeast three-hybrid, YBZ-1, SC-Leu-His + 0.5 mM 3-AT, 4 days
# Details in all cases: tags: N-Gal4 AD-HA kept; label: inside an RPR1-promoter hybrid RNA with tandem MS2 sites; ssRNA
# PUM1 PUF domain R3-ART = PUM1 PUF domain R3-ART (Homo sapiens, UniProt Q14671 828-1176, C935A;Q939T)
# Summary of the method: (§1)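 The interaction score is the log change in variant frequency from input to selection. Scores were computed in log2 with a pseudocount of 1 for absent variants, using Illumina sequencing of PCR-amplified repeat regions. The input came from four days on SC-Leu and the selection from four days on SC-Leu-His + 0.5 mM 3-AT. The cells were strain YBZ-1 (LexA–MS2 coat fusion, HIS3 reporter) co-expressing Pumilio-1 PUF domain libraries and matching RNA elements from a centromeric plasmid.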
# PUM1 PUF domain R5-RAV = PUM1 PUF domain R5-RAV (Homo sapiens, UniProt Q14671 828-1176, C1007R;R1008A;Q1011V)
# Summary of the method: as §1
# PUM1 PUF domain R3-EYS = PUM1 PUF domain R3-EYS (Homo sapiens, UniProt Q14671 828-1176, C935E;R936Y;Q939S)
# Summary of the method: as §1
# PUM1 PUF domain R3-IFS = PUM1 PUF domain R3-IFS (Homo sapiens, UniProt Q14671 828-1176, C935I;R936F;Q939S)
# Summary of the method: as §1
# PUM1 PUF domain R5-NIL = PUM1 PUF domain R5-NIL (Homo sapiens, UniProt Q14671 828-1176, C1007N;R1008I;Q1011L)
# Summary of the method: as §1
# PUM1 PUF domain R8-VYF = PUM1 PUF domain R8-VYF (Homo sapiens, UniProt Q14671 828-1176, N1122V;Q1126F)
# Summary of the method: as §1
# PUM1 PUF domain R8-RWP = PUM1 PUF domain R8-RWP (Homo sapiens, UniProt Q14671 828-1176, N1122R;Y1123W;Q1126P)
# Summary of the method: as §1
# PUM1 PUF domain R8-PYL = PUM1 PUF domain R8-PYL (Homo sapiens, UniProt Q14671 828-1176, N1122P;Q1126L)
# Summary of the method: as §1
# PUM1 PUF domain R8-RYN = PUM1 PUF domain R8-RYN (Homo sapiens, UniProt Q14671 828-1176, N1122R;Q1126N)
# Summary of the method: as §1
# PUM1 PUF domain R7-EPW = PUM1 PUF domain R7-EPW (Homo sapiens, UniProt Q14671 828-1176, S1079E;N1080P;E1083W)
# Summary of the method: as §1
# PUM1 PUF domain R7-RGW = PUM1 PUF domain R7-RGW (Homo sapiens, UniProt Q14671 828-1176, S1079R;N1080G;E1083W)
# Summary of the method: as §1
# PUM1 PUF domain R4-SRE = PUM1 PUF domain R4-SRE (Homo sapiens, UniProt Q14671 828-1176, N971S;H972R;Q975E)
# Summary of the method: as §1
# PUM1 PUF domain R4-ARG = PUM1 PUF domain R4-ARG (Homo sapiens, UniProt Q14671 828-1176, N971A;H972R;Q975G)
# Summary of the method: as §1
# PUM1 PUF domain R6-NFT = biological target: T1, PUM1 PUF domain R6-NFT (Homo sapiens, UniProt Q14671 828-1176, Y1044F;Q1047T)
# T1 sequence: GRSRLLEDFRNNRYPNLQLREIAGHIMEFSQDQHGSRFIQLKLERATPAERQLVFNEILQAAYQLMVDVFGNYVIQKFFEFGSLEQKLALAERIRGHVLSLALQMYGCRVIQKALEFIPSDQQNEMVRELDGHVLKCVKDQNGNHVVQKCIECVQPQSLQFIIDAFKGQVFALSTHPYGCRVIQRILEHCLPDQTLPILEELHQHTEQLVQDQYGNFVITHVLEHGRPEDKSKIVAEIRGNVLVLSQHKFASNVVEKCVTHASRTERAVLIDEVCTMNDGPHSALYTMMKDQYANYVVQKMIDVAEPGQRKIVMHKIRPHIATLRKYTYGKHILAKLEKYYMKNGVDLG
# Summary of the method: as §1
# PUM1 PUF domain R3-ESL = PUM1 PUF domain R3-ESL (Homo sapiens, UniProt Q14671 828-1176, C935E;R936S;Q939L)
# Summary of the method: as §1
# PUM1 PUF domain R4-NPG = PUM1 PUF domain R4-NPG (Homo sapiens, UniProt Q14671 828-1176, H972P;Q975G)
# Summary of the method: as §1
# PUM1 PUF domain R5-EFW = PUM1 PUF domain R5-EFW (Homo sapiens, UniProt Q14671 828-1176, C1007E;R1008F;Q1011W)
# Summary of the method: as §1
# PUM1 PUF domain R4-RMR = PUM1 PUF domain R4-RMR (Homo sapiens, UniProt Q14671 828-1176, N971R;H972M;Q975R)
# Summary of the method: as §1
# PUM1 PUF domain R4-GSQ = PUM1 PUF domain R4-GSQ (Homo sapiens, UniProt Q14671 828-1176, N971G;H972S)
# Summary of the method: as §1
# PUM1 PUF domain R7-KFY = PUM1 PUF domain R7-KFY (Homo sapiens, UniProt Q14671 828-1176, S1079K;N1080F;E1083Y)
# Summary of the method: as §1
# Sequence of PUM1 PUF domain R4-NPG (Q14671 828-1176 H972P/Q975G): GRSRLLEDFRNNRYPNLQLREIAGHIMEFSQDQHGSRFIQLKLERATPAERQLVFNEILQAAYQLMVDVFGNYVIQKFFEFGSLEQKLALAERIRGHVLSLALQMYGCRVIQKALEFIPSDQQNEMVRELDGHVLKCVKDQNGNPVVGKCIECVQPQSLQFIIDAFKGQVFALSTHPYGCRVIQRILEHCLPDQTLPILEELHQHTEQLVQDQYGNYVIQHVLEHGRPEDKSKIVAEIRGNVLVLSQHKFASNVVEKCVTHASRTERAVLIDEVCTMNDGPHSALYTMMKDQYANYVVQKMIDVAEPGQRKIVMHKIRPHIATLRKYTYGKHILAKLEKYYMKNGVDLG
# Sequence of PUM1 PUF domain R4-ARG (Q14671 828-1176 N971A/H972R/Q975G): as the sequence (Q14671 828-1176 H972P/Q975G) above, with N144A, P145R counted along it
sequence,measurement,setting,value
GGCUAGAACUAGUGGAUCCCCCGGCGCCCGGCGGCUCGAGCCCGGGUAAGUGUAAUUAGUCUGCAUGCCGCCGGGCGCCAUGCCUGCAGGUCGACUCUAGAAAACAUG,binding signal,PUM1 PUF domain R3-ART,0.34 log2 enrichment (interaction score)
GGCUAGAACUAGUGGAUCCCCCGGCGCCCGGCGGCUCGAGCCCGGGUAAGUGUCAAUAGUCUGCAUGCCGCCGGGCGCCAUGCCUGCAGGUCGACUCUAGAAAACAUG,binding signal,PUM1 PUF domain R5-RAV,2.94 log2 enrichment (interaction score)
GGCUAGAACUAGUGGAUCCCCCGGCGCCCGGCGGCUCGAGCCCGGGUAAGUGUAAGUAGUCUGCAUGCCGCCGGGCGCCAUGCCUGCAGGUCGACUCUAGAAAACAUG,binding signal,PUM1 PUF domain R3-EYS,4.44 log2 enrichment (interaction score)
same,binding signal,PUM1 PUF domain R3-IFS,5.56 log2 enrichment (interaction score)
GGCUAGAACUAGUGGAUCCCCCGGCGCCCGGCGGCUCGAGCCCGGGUAAGUGUUAAUAGUCUGCAUGCCGCCGGGCGCCAUGCCUGCAGGUCGACUCUAGAAAACAUG,binding signal,PUM1 PUF domain R5-NIL,3.18 log2 enrichment (interaction score)
GGCUAGAACUAGUGGAUCCCCCGGCGCCCGGCGGCUCGAGCCCGGGUAAGCGUAAAUAGUCUGCAUGCCGCCGGGCGCCAUGCCUGCAGGUCGACUCUAGAAAACAUG,binding signal,PUM1 PUF domain R8-VYF,2.73 log2 enrichment (interaction score)
same,binding signal,PUM1 PUF domain R8-RWP,5 log2 enrichment (interaction score)
same,binding signal,PUM1 PUF domain R8-PYL,3.48 log2 enrichment (interaction score)
same,binding signal,PUM1 PUF domain R8-RYN,6.46 log2 enrichment (interaction score)
GGCUAGAACUAGUGGAUCCCCCGGCGCCCGGCGGCUCGAGCCCGGGUAAGUUUAAAUAGUCUGCAUGCCGCCGGGCGCCAUGCCUGCAGGUCGACUCUAGAAAACAUG,binding signal,PUM1 PUF domain R7-EPW,2.81 log2 enrichment (interaction score)
same,binding signal,PUM1 PUF domain R7-RGW,3.68 log2 enrichment (interaction score)
GGCUAGAACUAGUGGAUCCCCCGGCGCCCGGCGGCUCGAGCCCGGGUAAGUGUAAAUAGUCUGCAUGCCGCCGGGCGCCAUGCCUGCAGGUCGACUCUAGAAAACAUG,binding signal,PUM1 PUF domain R4-SRE,3.49 log2 enrichment (interaction score)
same,binding signal,PUM1 PUF domain R4-ARG,4.57 log2 enrichment (interaction score)
same,binding signal,PUM1 PUF domain R6-NFT,4.45 log2 enrichment (interaction score)
same,binding signal,PUM1 PUF domain R3-ESL,2.59 log2 enrichment (interaction score)
same,binding signal,PUM1 PUF domain R8-VYF,2.23 log2 enrichment (interaction score)
same,binding signal,PUM1 PUF domain R4-NPG,2.63 log2 enrichment (interaction score)
same,binding signal,PUM1 PUF domain R8-RWP,3.02 log2 enrichment (interaction score)
same,binding signal,PUM1 PUF domain R3-ART,3.43 log2 enrichment (interaction score)
same,binding signal,PUM1 PUF domain R5-EFW,4.47 log2 enrichment (interaction score)
same,binding signal,PUM1 PUF domain R8-PYL,2.9 log2 enrichment (interaction score)
same,binding signal,PUM1 PUF domain R8-RYN,5.13 log2 enrichment (interaction score)
GGCUAGAACUAGUGGAUCCCCCGGCGCCCGGCGGCUCGAGCCCGGGUAAGUGUGAAUAGUCUGCAUGCCGCCGGGCGCCAUGCCUGCAGGUCGACUCUAGAAAACAUG,binding signal,PUM1 PUF domain R5-EFW,4.12 log2 enrichment (interaction score)
GGCUAGAACUAGUGGAUCCCCCGGCGCCCGGCGGCUCGAGCCCGGGUAAGUGUACAUAGUCUGCAUGCCGCCGGGCGCCAUGCCUGCAGGUCGACUCUAGAAAACAUG,binding signal,PUM1 PUF domain R4-RMR,2.94 log2 enrichment (interaction score)
same,binding signal,PUM1 PUF domain R4-ARG,1.86 log2 enrichment (interaction score)
same,binding signal,PUM1 PUF domain R4-NPG,1.42 log2 enrichment (interaction score)
same,binding signal,PUM1 PUF domain R4-GSQ,3.24 log2 enrichment (interaction score)
GGCUAGAACUAGUGGAUCCCCCGGCGCCCGGCGGCUCGAGCCCGGGUAAGUAUAAAUAGUCUGCAUGCCGCCGGGCGCCAUGCCUGCAGGUCGACUCUAGAAAACAUG,binding signal,PUM1 PUF domain R7-KFY,2.56 log2 enrichment (interaction score)
GGCUAGAACUAGUGGAUCCCCCGGCGCCCGGCGGCUCGAGCCCGGGUAAGUCUAAAUAGUCUGCAUGCCGCCGGGCGCCAUGCCUGCAGGUCGACUCUAGAAAACAUG,binding signal,PUM1 PUF domain R7-KFY,3.1 log2 enrichment (interaction score)
GGCUAGAACUAGUGGAUCCCCCGGCGCCCGGCGGCUCGAGCCCGGGUAAGUGUAUAUAGUCUGCAUGCCGCCGGGCGCCAUGCCUGCAGGUCGACUCUAGAAAACAUG,binding signal,PUM1 PUF domain R4-ARG,1.79 log2 enrichment (interaction score)
same,binding signal,PUM1 PUF domain R4-NPG,3.81 log2 enrichment (interaction score)
same,binding signal,PUM1 PUF domain R4-GSQ,0.64 log2 enrichment (interaction score)
